Measurements from PubChem BioAssay (NCATS).
“And” between values parts separate entries of the source, which are not always exact repeats. Equal entries are not always repeated. Results filed as inconclusive are left out. A call without a number means that no potency is given here. The source made the active and inactive calls. Unless noted, calls come from the whole dose curve; as a rule, active = well fitted curve in the direction sought with a large enough effect; inconclusive = small, poorly fitted or top-dose-only effect, or another doubt; inactive = no such curve, though single readings can be large; an effect the other way counts as inactive or inconclusive.

What was measured:
[1] = qHTS assay for cell viability of the p53RE-bla HCT-116 cell line (AID 743292); note: nearly all actives have a fitted effect of over 55% in size; note: potency is the fitted concentration of half-maximal effect
How it was run: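 After plating at 4,000 cells per well and a 5 h rest at 37 C, HCT-116 cells carrying p53RE-bla received test chemicals in DMSO. Sixteen hours later at 37 C, CellTiter-Glo was added and luminescence recorded following 30 min at room temperature.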

[2] = qHTS assay for measurement of the activity of small molecule inhibitors on Zika virus induced Caspase-3 activity in human astrocytoma cells (AID 1224859)
How it was run: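 In SNB-19 cells plated at 250 cells/well and grown 16-20 h, compounds were applied 1 h before ZIKV (2 FFU/cell). Six hours later caspase-3/7 luminescence was recorded.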

[3] = P-glycoprotein substrates identified in KB-8-5-11 adenocarcinoma cell line, qHTS therapeutic library screen (AID 1346987); note: nearly all actives have a fitted effect of over 65% in size; note: potency is the fitted concentration of half-maximal effect
How it was run: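 KB-8-5-11: colchicine-selected sub-line of KB-3-1 over-expressing P-gp; assay medium lacked colchicine. 72 h drug exposure at 37 degree C, CellTiter-Glo.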

[4] = qHTS assay for cell viability of HEK293 cells (AID 743288); conditions: ATP luminescence (CellTiter-Glo), 18 h; max response: stronger effect = lower value; note: nearly all actives have a fitted effect of over 50% in size; note: potency is the fitted concentration of half-maximal effect
How it was run: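 HEK293 parental, 2,000 cells/well; ≥5 h pre-incubation 37 C; pintool compound addition; 18 h, 37 C; CellTiter-Glo 30 min RT; luminescence read.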

[5] = qHTS assay to identify small molecule inhibitors of chordoma cells - UCH-1 (AID 1259355); note: nearly all actives have a fitted effect of over 55% in size
How it was run: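 Cells (800/well) were seeded and left overnight at 37 C, 5% CO2, then treated with drugs at 15 concentrations plus a combination mix of auranofin, camptothecin, doxorubicin, rubitecan and topotecan. Viability after 48hr was read by CellTiter-Glo luminescence.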

[6] = qHTS assay to identify small molecule inhibitors of chordoma cells - UCH-2 (AID 1259356)
[7] = P-glycoprotein substrates identified in KB-3-1 adenocarcinoma cell line, qHTS therapeutic library screen (AID 1346986); note: nearly all actives have a fitted effect of over 60% in size
How it was run: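 Compounds were tested in dose-response against KB-3-1 and KB-8-5-11 cells at 37 degree C for 72 h, and viability was measured by luminescence. AC50 values came from curve fitting with class-based activity calls.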

[8] = qHTS profiling for inhibitors of Plasmodium falciparum (3D7) proliferation (AID 743322; call rule not given here;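 note: infected erythrocytes exposed to compound for 72 h before lysis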); conditions: P. falciparum 3D7 proliferation; at 28.7 µM (top of the series) unless noted
How it was run: (§1)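 Erythrocytes infected with P. falciparum (0.3% parasitemia, 2.5% hematocrit) incubated with compounds 72 h at 37 C, 5% CO2. Lysis with saponin/Triton buffer containing SYBR Green I, overnight at room temperature in the dark; DNA fluorescence (485/535 nm) normalised to 0.29 uM artemisinin and DMSO.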

[9] = qHTS profiling for inhibitors of Plasmodium falciparum (DD2) proliferation (AID 743323; call rule not given here); conditions: lower = more inhibition; at 28.7 µM (top of the series) unless noted
How it was run: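 P. falciparum Dd2-infected erythrocytes (0.3% parasitemia, 2.5% hematocrit) exposed 72 h at 37 C, 5% CO2. Lysis with SYBR Green, overnight at room temperature, fluorescence 485/535 nm; normalized to 0.29 uM artemisinin and DMSO.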

[10] = qHTS profiling for inhibitors of Plasmodium falciparum (HB3) proliferation (AID 743324); conditions: Plasmodium falciparum HB3 blood-stage proliferation; at 28.7 µM (top of the series) unless noted
How it was run: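 P. falciparum HB3 grown in erythrocytes (0.3% parasitemia, 2.5% hematocrit final) with compound for 72 h at 37 C, 5% CO2. Parasite DNA detected by SYBR Green after saponin/triton lysis overnight; normalized to 0.29 uM artemisinin and DMSO.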

[11] = qHTS profiling of the MIPE4 collection as inhibitors of Plasmodium falciparum (3D7) proliferation (AID 743344; call rule not given here); conditions: P. falciparum 3D7 in erythrocytes, SYBR Green DNA fluorescence, 72 h; at 28.5 µM (top of the series)
How it was run: as §1

[12] = qHTS profiling of the MIPE4 collection as inhibitors of Plasmodium falciparum (DD2) proliferation (AID 743345; call rule not given here); conditions: P. falciparum Dd2 in erythrocytes, SYBR Green DNA, 72 h; at 28.5 µM (top of the series)
How it was run: as §1

[13] = qHTS profiling of the MIPE4 collection as inhibitors of Plasmodium falciparum (DD2) proliferation (Rep 2) (AID 743346; call rule not given here); conditions: P. falciparum Dd2 in erythrocytes, SYBR Green DNA, 72 h; at 28.5 µM (top of the series)
How it was run: as §1

[14] = qHTS profiling of the MIPE4 collection as inhibitors of Plasmodium falciparum (HB3) proliferation (AID 743347; call rule not given here); conditions: P. falciparum HB3 in erythrocytes, SYBR Green DNA, 72 h; at 28.5 µM (top of the series)
How it was run: as §1

[15] = Identifying Small Molecule Inhibitors of Pancreatic Cancer Stem Cells (SN12C, Adherent) (AID 1259358);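 note: potency is the fitted concentration of half-maximal effect; cell survival measured after 48 h of compound exposure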
How it was run: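 Endpoint: ATP-based luminescence, 48 h drug exposure. Bortezomib at 9.2 uM final as full-kill control; DMSO vehicle as negative control; activity normalized between vehicle and cell-free wells.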

[16] = Identifying Small Molecule Inhibitors of Pancreatic Cancer Stem Cells (Panc1, Spheroid) (AID 1259359); conditions: Panc1 spheroid cancer stem cell viability;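 note: potency is the fitted concentration of half-maximal effect; compound exposure lasted 48 h before reading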
How it was run: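 After a 4 h attachment period, compounds were pinned into wells and cultures held 48 h under standard incubator conditions. Viability was then measured as CellTiter-Glo luminescence following 10 min at room temperature.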

[17] = Identifying Small Molecule Inhibitors of Pancreatic Cancer Stem Cells (Panc1, Adherent) (AID 1259362); conditions: viability; note: potency is the fitted concentration of half-maximal effect
How it was run: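 Luminescent ATP readout (CellTiter-Glo) quantifies surviving cells after a 48 h drug incubation. Normalization uses DMSO wells as no inhibition and media-only wells as full inhibition; bortezomib served as positive control.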

Which Potency [1] does the source give for `NCCO` here?
Its Potency is “inactive”.

What about the Potency [2] of the same compound?
The Potency was “inactive”.

And the Potency [3]?
Its Potency is “inactive”.

Which results are given for `O=C(O)/C=C\C(=O)O`?
max response [4]: 5.88% (inactive); Potency [1]: inactive; Potency [2]: inactive

For `COC(=O)C1=C(C)NC(C)=C(C(=O)OCC(C)=O)C1c1ccccc1[N+](=O)[O-]` (configuration not stated), which Potency [2] is on record?
Its Potency is “inactive”.

What about the Potency [3] of the same compound?
Its Potency is 7.31 µM (active).

What does the source list for `COc1cc(/C=C/C(=O)N2CCN(CC(=O)N3CCCC3)CC2)cc(OC)c1OC`?
Potency [5]: inactive; Potency [6]: inactive; Potency [7]: inactive; Potency [3]: inactive

Which max response [4] does the source give for `C#C[C@]1(O)CC[C@H]2[C@@H]3CCc4cc(O)ccc4[C@H]3CC[C@@]21C` here?
The max response was -11.3% (inactive) and -0.854% (inactive).

And the Potency [1]?
The Potency was “inactive”.

And the Potency [2]?
The Potency was “inactive”.

What about the Potency [6] of the same compound?
The Potency was “inactive”.

And the Potency [3]?
The Potency was 6.51 µM (active).

Which results are given for `Nc1ccc([N+](=O)[O-])cc1O`?
max response [4]: 3.96% (inactive) and 2.89% (inactive); Potency [1]: inactive; Potency [2]: inactive; Potency [3]: inactive

What does the source list for `Nc1ccc(O)c([N+](=O)[O-])c1`?
max response [4]: -18.2% (inactive) and -13.9% (inactive); Potency [1]: inactive; Potency [2]: inactive; Potency [3]: inactive

For `CN(C)c1ccc(C(=C2C=CC(=[N+](C)C)C=C2)c2ccccc2)cc1`, which Potency [4] is on record?
Its Potency is 3.55 µM (active).

And the Potency [1]?
The Potency was 3.98 µM (active).

And the Potency [2]?
The Potency was “inactive”.

What about the Potency [3] of the same compound?
The Potency was 23.1 µM (active).

What does the source list for `CCNC(=O)[C@H]1O[C@@H](n2cnc3c(N)nc(NCCc4ccc(CCC(=O)O)cc4)nc32)[C@H](O)[C@@H]1O`?
Potency [2]: inactive; Potency [3]: inactive

What does the source list for `CCCSc1ccc2nc(NC(=O)OC)[nH]c2c1`?
Potency [2]: inactive; Potency [6]: inactive; Potency [3]: 0.556 µM (active)

For `C=CC(C)=C[C@@]1(C)SC(=O)C(C)=C1O`, which remaining parasite growth % (stronger effect = lower value) [8] is on record?
The remaining parasite growth % (stronger effect = lower value) was 98%.

What about the activity, percent of control [9] of the same compound?
Its activity, percent of control is 98.3%.

What about the remaining proliferation (% of control), lower = more inhibition [10] of the same compound?
The remaining proliferation (% of control), lower = more inhibition was 92.5%.

What about the parasite growth, % of DMSO control [11] of the same compound?
The parasite growth, % of DMSO control was 98.9%.

What about the parasite growth remaining, % of DMSO control (lower = more inhibition) [12] of the same compound?
The parasite growth remaining, % of DMSO control (lower = more inhibition) was 108%.

What about the parasite growth, % of control (lower = inhibition) [13] of the same compound?
The parasite growth, % of control (lower = inhibition) was 151%.

And the growth, % of control [14]?
The growth, % of control was 77.3%.

With `C=CCc1cccc(/C=N/NC(=O)CN2CCN(Cc3ccccc3)CC2)c1O` as the compound, how does the remaining parasite growth % (stronger effect = lower value) [8] read?
Its remaining parasite growth % (stronger effect = lower value) is 16.2%.

What about the activity, percent of control [9] of the same compound?
The activity, percent of control was 11.8%.

And the remaining proliferation (% of control), lower = more inhibition [10]?
The remaining proliferation (% of control), lower = more inhibition was 9.08%.

What about the Potency [15] of the same compound?
The Potency was 10.5 µM (active).

And the Potency [16]?
The Potency was 26.4 µM (active).

And the Potency [17]?
Its Potency is 4.18 µM (active).
